# Test results from PubChem BioAssay (NCATS).
# Records with an inconclusive call do not appear. Calls of active or inactive are those of the source. Unless noted, calls come from the whole dose curve; as a rule, active = well fitted curve in the direction sought with a large enough effect; inconclusive = small, poorly fitted or top-dose-only effect, or another doubt; inactive = no such curve, though single readings can be large; an effect the other way counts as inactive or inconclusive.
# Legend:
# [1] = molecular target: Lysosomal acid glucosylceramidase (Homo sapiens) (UniProt P04062); test: Glucocerebrosidase-p2 (AID 348; in the data active = potency below about 10 µM; note: potency is the fitted concentration of half-maximal effect); conditions: purified GBA, blue fluorogenic substrate, 40 min
# How it was run: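 Compounds titrated from 0.6 nM upwards against 0.2 nM enzyme in pH 5.9 citric acid/KH2PO4, taurocholate, tween-20; blue fluorogenic substrate 80 uM, 40 min room temperature, stopped and read Ex 365/Em 440 for AC50.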
# [2] = AP1 Signaling Pathway (AID 357; active = well fitted curve in either direction with a large enough effect, not every such curve was filed as active;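 note: ME-180 reporter cells stimulated with EGF at its EC50 level; % is set by controls: 0 for no effect and ±100 for the full control effect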); conditions: ME-180 AP-1-bla reporter, EGF-induced, beta-lactamase ratio, 5 h; at 7.69 µM (top of the series) unless noted
# How it was run: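 A ratiometric CCF4 readout (405 nm excitation; 460 and 530 nm emission) quantified AP-1-driven beta-lactamase in ME-180 cells after 5 h with compound and EC50 EGF; AC50 values were derived for activators and inhibitors.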
# [3] = molecular target: Cytochrome P450 1A2 (Homo sapiens) (UniProt P05177); test: p450-cyp1a2 (AID 410; calls by dose curve; note: potency is the fitted concentration of half-maximal effect)
# How it was run: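 Human CYP1A2 (20nM) demethylated Luciferin-ME at its Km (100uM) in 100mM KPO4. After 10 min compound preincubation, NADPH regeneration ran the reaction 60 min at room temperature. Luciferin was read by luminescence, normalized to 57 uM furafylline.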
# [4] = NFAT Signaling Pathway (AID 444; active = well fitted curve in either direction with a large enough effect, not every such curve was filed as active;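 note: carbachol stimulus at about its EC50 of 1 µM final; % is set by controls: 0 for no effect and ±100 for the full control effect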); conditions: Jurkat NFAT-bla M1, carbachol, beta-lactamase ratio, 5 h; at 7.69 µM (top of the series) unless noted
# How it was run: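 Jurkat cells carrying an NFAT-driven β-lactamase reporter and co-transfected muscarinic M1 receptor were treated with compound plus carbachol (1 uM final, an EC50 level) for 5 h at 37 °C. CCF4 loading followed for 1 h at RT; 460/530 nm ratio gave %activity.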
# [5] = Stat Signaling Pathway (AID 446; active = well fitted curve in either direction with a large enough effect, not every such curve was filed as active;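 note: ME-180 cervical cancer cells given 40 pM IL-6 alongside compound; SIE-controlled beta-lactamase reporter measured as 460/530 nm FRET emission ratio; % is set by controls: 0 for no effect and ±100 for the full control effect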); conditions: ME-180 SIE beta-lactamase reporter, IL-6 stimulated, 5 h; at 7.69 µM (top of the series) unless noted
# How it was run: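 Reporter line: ME-180 cervical carcinoma, SIE-beta-lactamase. Treatment: compound with 40 pM IL-6, 5 hrs, 37 C, in low-serum OPTI-MEM with 10 mM HEPES pH 7.3. Detection: 460/530 nm fluorescence.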
# [6] = molecular target: Glucocorticoid receptor (Homo sapiens) (UniProt P04150); test: GR-GFP Redistribution (AID 450;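 active = compounds whose dose series gives a full or clear partial fitted curve of increased nuclear translocation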; note: potency is the fitted concentration of half-maximal effect); conditions: U2OS GR-GFP nuclear translocation, laser cytometry, 2 h
# [7] = molecular target: Glucocorticoid receptor (Homo sapiens) (UniProt P04150); test: GR-EFC Redistribution (AID 451; calls by dose curve; note: potency is the fitted concentration of half-maximal effect); conditions: CHO-K1 GR-EFC translocation, beta-gal luminescence, 2 h
# How it was run: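 CHO-K1 cells stably expressing nuclear-localized β-gal enzyme acceptor and GR fused C-terminally to the enzyme donor fragment; ligand-driven nuclear translocation restores β-gal by complementation. Compounds titrated up to 46 uM final, 2 h at 37 °C; luminescence read.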
# [8] = molecular target: Mitogen-activated protein kinase 10 (Mus musculus) (UniProt Q61831); test: JNK3 AlphaScreen Assay (AID 530; active = well fitted curve in either direction with a large enough effect, not every such curve was filed as active;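 note: kinase came from lysate of stimulated human HepG2 cells; signal reports phosphorylation of biotinylated GST-cJun 1-79 at Ser73 with 10 µM ATP; % is set by controls: 0 for no effect and ±100 for the full control effect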)
# How it was run: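 JNK3 came from HepG2 lysates pre-activated with IL-1beta and TNF-alpha and phosphorylated biotinylated GST-cJun (1-79) at 10 uM ATP, pH 7.6, room temperature. Compounds were titrated. AlphaScreen signal used anti-phospho-cJun (Ser73) antibody.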
# [9] = molecular target: 3',5'-cyclic-AMP phosphodiesterase 4B (Homo sapiens) (UniProt Q07343); test: qHTS Assay for Inhibitors of PDE-IV (AID 607; active = well fitted activation curve with a large enough effect in the main read-out, with a control signal flat, not every such curve was filed as active; note: % of control where 0% means no effect)
# How it was run: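 Cell-based read-out of cAMP via a modified cyclic nucleotide-gated channel and membrane potential dye (535/590 nm) in HEK293 cells expressing PDE4 endogenously. Compounds tested up to 22.9 uM final; 100 uM RO 20-1724 reference.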
# [10] = molecular target: Cytochrome P450 2D6 (Homo sapiens) (UniProt P10635); test: qHTS Assay for Inhibitors and Substrates of Cytochrome P450 2D6 (AID 891); note: potency is the fitted concentration of half-maximal effect; nearly all actives have a fitted effect of over 60% in size
# How it was run: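 Human CYP2D6 (5 nM) with 30 uM Luciferin-ME EGE (at Km) in 100 mM KPO4, compound preincubated 10 min, then NADPH regeneration system for 60 min at room temperature. Luciferin read by luminescence; normalized to 1.43 uM quinidine.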
# [11] = Confirmation and Secondary Assay for Modulators of Hemoglobin Beta Chain Splicing at IVS2 654 locus (AID 910);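 note: per-well total GFP intensity by laser scanning cytometry after 2-day treatment; % of control where 0% means no effect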
# How it was run: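 HeLa cells stably carrying EGFP interrupted by mutant beta-globin IVS2-654 intron (CMV-driven) were treated with compound for 2 days at 37C; corrected splicing was scored as total peak GFP intensity per well (488 nm excitation, 500-520 nm emission).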
# [12] = Confirmation and Secondary Assay for Modulators of Hemoglobin Beta Chain Splicing at IVS2 705 locus (AID 930);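 note: HeLa cells stably expressing the EGFP-705 splicing reporter; GFP fluorescence per well restored by corrected splicing of the IVS2-705 intron in EGFP; % of control where 0% means no effect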
# How it was run: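 Fluorescence gain (488 nm laser, 500-520 nm PMT) reflects restored correct splicing of a mutant IVS2-705 intron inside EGFP in stably transfected HeLa cells after 2-day compound treatment.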
# [13] = qHTS Assay for Lipid Storage Modulators (AID 1519; calls by dose curve); conditions: Drosophila S3 cells, BODIPY lipid droplet/cell ratio, laser cytometry, cells loaded with oleic acid; for activity change, negative = inhibition: at 57.5 µM (top of the series)
# How it was run: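 Cells seeded at 5,000 per well were treated with compounds over a concentration series and loaded with oleic acid (400 uM, as added). Lipid droplet fluorescence (488 nm excitation, 500-530 nm channel) was read by laser-scanning cytometry and normalized to 20 uM Triacsin C.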
# [14] = molecular target: Ubiquitin carboxyl-terminal hydrolase 1 (Homo sapiens) (UniProt O94782); test: Inhibitors of USP1/UAF1: Pilot qHTS (AID 504865);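 note: rhodamine fluorescence freed from ubiquitin-rhodamine substrate followed over time; top concentration of the series differs between compounds; % is set by controls: 0 for no effect and ±100 for the full control effect; nearly all actives have a fitted effect of over 35% in size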
# How it was run: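 Enzyme-free wells gave the negative control, while test wells held 1nM USP1/UAF1 preincubated with compound for 15 min at room temperature. Ub-Rho at 150nM final started the reaction, and fluorescence at 480/540 nm was recorded kinetically.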
# [15] = molecular target: Calcium and integrin-binding protein 1 (Homo sapiens) (UniProt Q99828); test: Primary qHTS for Identification of Calcium Integrin Binding Protein 1 (CIB1) Competitor (AID 1508620)
# How it was run: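 Fluorescence polarization competition: CIB1-GST (1 uM final) preincubated with compound 15 min at room temperature, then FITC-labeled alphaIIb peptide (100 nM final) added for another 15 min. Polarization read at Ex 480/Em 540.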
# [16] = Primary qHTS for small molecule stabilizers of the endoplasmic reticulum resident proteome: Secreted ER Calcium Modulated Protein (SERCaMP) assay (AID 1508630); note: % is set by controls: 0 for no effect and ±100 for the full control effect
# How it was run: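 GLuc-SERCaMP-expressing SH-SY5Y cells, pretreated 16 h with compound, are challenged with thapsigargin to empty ER calcium stores; after 4 h, coelenterazine is added directly to the medium and luminescence is imaged.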
# [17] = molecular target: N-terminal Xaa-Pro-Lys N-methyltransferase 1 (Homo sapiens) (UniProt Q9BV86); test: Confirmatory qHTS for Inhibitors of N-terminal methyltransferase 1 (NTMT1): MTaseGlo Assay (AID 1645874); note: potency is the fitted concentration of half-maximal effect; nearly all actives have a fitted effect of over 65% in size
# How it was run: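 qHTS format: NTMT1 125 nM, SAM 100 uM, peptide SPKRIA 1 uM final; 15 min compound preincubation, 30 min reaction at room temperature. MTase-Glo luminescence.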
# [18] = molecular target: Cytochrome P450 2C19 (Homo sapiens) (UniProt P33261); test: qHTS Assay for Inhibitors and Substrates of Cytochrome P450 2C19 (AID 899); note: potency is the fitted concentration of half-maximal effect; nearly all actives have a fitted effect of over 60% in size
# How it was run: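 NADPH-dependent conversion of Luciferin-H EGE (10uM, at KM) by 5nM enzyme in 50mM KPO4, 60 min at 37C following 10 min compound preincubation. Stopped with luciferin detection buffer; luminescence read after 20 min.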
# [19] = molecular target: Cytochrome P450 2C9 (Homo sapiens) (UniProt P11712); test: qHTS Assay for Inhibitors and Substrates of Cytochrome P450 2C9 (AID 883); note: potency is the fitted concentration of half-maximal effect; nearly all actives have a fitted effect of over 60% in size
# How it was run: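 A luminogenic readout tracked human CYP2C9 (10nM) converting deoxyluciferin (100uM, at KM) in 25mM KPO4 during 60 min at 37C with regenerated NADPH. Values normalized to 57uM sulphaphenazole as complete inhibition.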
# [20] = molecular target: Cytochrome P450 3A4 (Homo sapiens) (UniProt P08684); test: qHTS Assay for Inhibitors and Substrates of Cytochrome P450 3A4 (AID 884); note: potency is the fitted concentration of half-maximal effect; nearly all actives have a fitted effect of over 50% in size
# How it was run: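 20 nM human CYP3A4 with 25 uM Luciferin-PPXE (at KM) in 200 mM KPO4, preincubated 10 min with compound; NADPH regeneration started a 60 min RT reaction. Luciferin detected by luminescence, normalized to 57 uM ketoconazole as full inhibition.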
# [21] = molecular target: Cytochrome P450 3A4 (Homo sapiens) (UniProt P08684); test: qHTS Assay for Activators of Cytochrome P450 3A4 (AID 885); note: nearly all actives have a fitted effect of over 65% in size
# How it was run: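 Signal was normalized against complete inhibition by 57 uM ketoconazole. The reaction used 20nM CYP3A4 with 25uM Luciferin-PPXE, 10-min compound preincubation and a 60-min NADPH-supported step at RT.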
# [22] = measured here: cell count channel max response
# [23] = measured here: lipid channel max response
# Chain of Glucocorticoid receptor (Homo sapiens) (P04150 whole entry, looked up, the tested form may be a part): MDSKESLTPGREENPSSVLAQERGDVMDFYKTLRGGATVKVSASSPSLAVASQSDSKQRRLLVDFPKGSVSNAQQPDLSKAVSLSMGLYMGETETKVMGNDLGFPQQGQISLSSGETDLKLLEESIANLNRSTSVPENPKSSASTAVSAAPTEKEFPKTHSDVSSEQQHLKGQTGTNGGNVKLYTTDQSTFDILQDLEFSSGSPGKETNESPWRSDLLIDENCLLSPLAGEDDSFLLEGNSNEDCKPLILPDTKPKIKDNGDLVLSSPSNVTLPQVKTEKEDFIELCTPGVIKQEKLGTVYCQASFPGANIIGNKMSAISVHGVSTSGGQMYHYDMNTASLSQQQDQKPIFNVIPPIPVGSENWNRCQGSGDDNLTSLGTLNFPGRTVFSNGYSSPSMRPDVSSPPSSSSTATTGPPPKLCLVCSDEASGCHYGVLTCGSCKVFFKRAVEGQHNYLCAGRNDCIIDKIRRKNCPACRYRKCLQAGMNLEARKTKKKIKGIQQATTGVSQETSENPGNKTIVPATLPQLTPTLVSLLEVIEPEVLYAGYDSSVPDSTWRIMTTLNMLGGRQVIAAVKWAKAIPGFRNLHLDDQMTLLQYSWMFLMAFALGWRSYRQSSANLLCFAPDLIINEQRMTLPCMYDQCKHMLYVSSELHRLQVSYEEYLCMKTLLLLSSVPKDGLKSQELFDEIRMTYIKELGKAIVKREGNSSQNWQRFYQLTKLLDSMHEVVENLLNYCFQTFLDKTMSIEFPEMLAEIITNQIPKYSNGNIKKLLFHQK
# Chain of Cytochrome P450 1A2 (Homo sapiens) (P05177 whole entry, looked up): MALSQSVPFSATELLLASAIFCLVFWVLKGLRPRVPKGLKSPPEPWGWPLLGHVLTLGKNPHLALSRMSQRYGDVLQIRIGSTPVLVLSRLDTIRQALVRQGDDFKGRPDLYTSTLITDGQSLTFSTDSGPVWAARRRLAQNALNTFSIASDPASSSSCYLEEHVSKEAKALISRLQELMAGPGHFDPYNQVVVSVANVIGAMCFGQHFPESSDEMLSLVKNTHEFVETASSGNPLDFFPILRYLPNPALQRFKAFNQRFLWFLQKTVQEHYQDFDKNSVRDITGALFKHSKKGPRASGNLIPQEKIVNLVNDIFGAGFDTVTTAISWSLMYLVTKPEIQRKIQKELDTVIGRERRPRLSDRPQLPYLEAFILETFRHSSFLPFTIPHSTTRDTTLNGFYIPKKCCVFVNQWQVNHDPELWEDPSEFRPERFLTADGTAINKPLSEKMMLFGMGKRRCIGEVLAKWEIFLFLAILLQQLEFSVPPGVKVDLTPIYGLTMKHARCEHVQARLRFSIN
# Chain of Calcium and integrin-binding protein 1 (Homo sapiens) (Q99828 whole entry, looked up): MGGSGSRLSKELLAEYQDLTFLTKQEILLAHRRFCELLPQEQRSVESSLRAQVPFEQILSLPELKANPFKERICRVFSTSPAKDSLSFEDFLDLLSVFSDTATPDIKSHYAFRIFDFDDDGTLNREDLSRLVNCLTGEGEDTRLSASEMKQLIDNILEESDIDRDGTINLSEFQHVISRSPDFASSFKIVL
# Chain of Cytochrome P450 2D6 (Homo sapiens) (P10635 whole entry, looked up): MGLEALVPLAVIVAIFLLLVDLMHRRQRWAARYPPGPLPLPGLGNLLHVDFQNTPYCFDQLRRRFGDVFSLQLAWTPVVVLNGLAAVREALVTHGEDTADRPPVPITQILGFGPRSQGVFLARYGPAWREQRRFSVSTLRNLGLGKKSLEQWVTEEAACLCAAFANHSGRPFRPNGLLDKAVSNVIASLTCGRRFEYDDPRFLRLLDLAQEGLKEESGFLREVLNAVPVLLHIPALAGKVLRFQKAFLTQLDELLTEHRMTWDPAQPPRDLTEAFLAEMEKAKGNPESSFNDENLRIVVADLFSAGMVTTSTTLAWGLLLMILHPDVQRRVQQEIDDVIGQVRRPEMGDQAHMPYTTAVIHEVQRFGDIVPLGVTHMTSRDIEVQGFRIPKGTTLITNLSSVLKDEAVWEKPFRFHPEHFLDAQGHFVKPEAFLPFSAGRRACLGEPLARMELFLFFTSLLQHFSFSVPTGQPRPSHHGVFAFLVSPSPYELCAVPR
# Chain of Ubiquitin carboxyl-terminal hydrolase 1 (Homo sapiens) (O94782 whole entry, looked up): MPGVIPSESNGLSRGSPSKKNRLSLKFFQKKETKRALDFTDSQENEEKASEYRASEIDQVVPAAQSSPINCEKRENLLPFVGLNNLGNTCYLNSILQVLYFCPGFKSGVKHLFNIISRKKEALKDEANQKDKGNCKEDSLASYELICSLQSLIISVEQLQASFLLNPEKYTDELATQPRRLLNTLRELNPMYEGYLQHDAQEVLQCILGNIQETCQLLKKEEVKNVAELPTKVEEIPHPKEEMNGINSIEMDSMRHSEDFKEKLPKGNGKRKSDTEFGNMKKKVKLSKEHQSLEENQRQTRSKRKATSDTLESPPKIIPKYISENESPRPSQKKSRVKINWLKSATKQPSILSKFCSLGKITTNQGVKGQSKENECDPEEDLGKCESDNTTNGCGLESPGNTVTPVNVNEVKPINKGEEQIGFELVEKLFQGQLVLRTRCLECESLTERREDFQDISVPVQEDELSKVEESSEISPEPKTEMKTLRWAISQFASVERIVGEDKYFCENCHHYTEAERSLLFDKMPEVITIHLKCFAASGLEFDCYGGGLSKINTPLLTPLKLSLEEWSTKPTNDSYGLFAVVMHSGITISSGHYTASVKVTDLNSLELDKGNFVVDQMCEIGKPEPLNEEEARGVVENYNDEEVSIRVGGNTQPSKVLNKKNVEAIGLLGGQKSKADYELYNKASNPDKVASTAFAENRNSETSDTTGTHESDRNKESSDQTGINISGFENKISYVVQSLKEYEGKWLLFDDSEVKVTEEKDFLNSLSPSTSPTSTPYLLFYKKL
# Chain of Lysosomal acid glucosylceramidase (Homo sapiens) (P04062 whole entry, looked up): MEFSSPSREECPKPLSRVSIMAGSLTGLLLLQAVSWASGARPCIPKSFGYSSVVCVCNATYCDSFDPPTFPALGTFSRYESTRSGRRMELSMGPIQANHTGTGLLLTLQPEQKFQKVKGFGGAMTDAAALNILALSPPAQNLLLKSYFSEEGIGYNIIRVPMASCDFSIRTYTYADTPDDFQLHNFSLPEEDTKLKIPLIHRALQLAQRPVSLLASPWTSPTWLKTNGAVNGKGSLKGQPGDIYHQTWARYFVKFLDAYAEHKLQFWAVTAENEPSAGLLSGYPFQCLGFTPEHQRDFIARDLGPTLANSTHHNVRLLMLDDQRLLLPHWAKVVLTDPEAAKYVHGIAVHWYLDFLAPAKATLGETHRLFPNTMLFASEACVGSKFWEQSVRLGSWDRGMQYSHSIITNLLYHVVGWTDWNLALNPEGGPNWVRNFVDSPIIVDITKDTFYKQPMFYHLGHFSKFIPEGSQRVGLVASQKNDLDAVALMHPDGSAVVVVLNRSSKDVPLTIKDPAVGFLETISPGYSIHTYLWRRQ
# Chain of Cytochrome P450 2C19 (Homo sapiens) (P33261 whole entry, looked up): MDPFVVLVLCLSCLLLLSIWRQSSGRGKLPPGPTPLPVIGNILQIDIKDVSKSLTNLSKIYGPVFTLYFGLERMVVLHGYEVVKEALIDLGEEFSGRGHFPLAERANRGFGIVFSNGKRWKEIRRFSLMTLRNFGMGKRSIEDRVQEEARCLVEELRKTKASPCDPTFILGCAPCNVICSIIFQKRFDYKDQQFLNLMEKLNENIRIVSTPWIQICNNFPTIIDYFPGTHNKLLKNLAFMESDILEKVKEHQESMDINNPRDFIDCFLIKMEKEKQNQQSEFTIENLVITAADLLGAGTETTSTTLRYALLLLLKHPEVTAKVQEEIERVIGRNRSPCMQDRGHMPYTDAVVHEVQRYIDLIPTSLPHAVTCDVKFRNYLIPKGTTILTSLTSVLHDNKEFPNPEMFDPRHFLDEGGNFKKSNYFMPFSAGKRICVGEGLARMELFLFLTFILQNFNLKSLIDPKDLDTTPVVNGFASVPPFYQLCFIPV
# Chain of Cytochrome P450 3A4 (Homo sapiens) (P08684 whole entry, looked up): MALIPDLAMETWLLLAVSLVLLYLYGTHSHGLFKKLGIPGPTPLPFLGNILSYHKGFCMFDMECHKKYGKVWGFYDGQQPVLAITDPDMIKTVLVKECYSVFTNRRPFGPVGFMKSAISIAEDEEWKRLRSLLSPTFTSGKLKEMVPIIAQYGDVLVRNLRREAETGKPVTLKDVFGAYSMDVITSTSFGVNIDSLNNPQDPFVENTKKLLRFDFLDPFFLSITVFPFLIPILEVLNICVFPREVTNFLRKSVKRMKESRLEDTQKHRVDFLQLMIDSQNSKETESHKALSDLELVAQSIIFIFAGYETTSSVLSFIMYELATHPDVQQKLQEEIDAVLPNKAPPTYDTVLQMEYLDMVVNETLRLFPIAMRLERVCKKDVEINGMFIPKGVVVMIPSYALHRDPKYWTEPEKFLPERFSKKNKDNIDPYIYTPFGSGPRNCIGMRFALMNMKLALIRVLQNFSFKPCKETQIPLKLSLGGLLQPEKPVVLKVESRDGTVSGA
# Chain of N-terminal Xaa-Pro-Lys N-methyltransferase 1 (Homo sapiens) (Q9BV86 whole entry, looked up): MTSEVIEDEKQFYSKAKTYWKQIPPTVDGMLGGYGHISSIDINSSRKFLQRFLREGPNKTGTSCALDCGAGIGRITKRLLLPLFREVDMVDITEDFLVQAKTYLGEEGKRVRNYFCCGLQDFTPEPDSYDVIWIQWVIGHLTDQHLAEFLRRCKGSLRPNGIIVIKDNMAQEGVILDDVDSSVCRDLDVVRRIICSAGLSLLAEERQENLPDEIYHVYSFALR
structure (smiles),measurement,setting,value
c1nc(N2CCNCC2)c2cc(-c3ccc4c(c3)OCO4)ccc2n1,Potency,[1],> 11.4 µM (inactive)
same,"activity change, negative = inhibition",[2],-9.83% (inactive)
same,Potency,[3],2 µM (active)
same,"activity change, negative = inhibition",[4],-0.53% (inactive)
same,"activity, negative = inhibition",[5],1.4% (inactive)
same,Potency,[6],> 46 µM (inactive)
same,Potency,[7],> 46 µM (inactive)
same,outcome,[8],inactive
same,Potency,[9],inactive
same,Potency,[10],2.51 µM (active)
same,outcome,[11],inactive
same,outcome,[12],inactive
same,"activity change, negative = inhibition",[13],13.1% (inactive)
same,max response,[13]; [22],9.51%
same,max response,[13]; [23],19.9%
same,Potency,[14],inactive
same,Potency,[15],inactive
same,Potency,[16],inactive
COc1cc(Nc2nc(-c3ccncc3)nc3ccccc23)ccc1N1CCN(C)CC1,Potency,[15],inactive
same,Potency,[17],17 µM (active)
Cc1ccc(OCCn2c(CCNC(=O)OC(C)(C)C)nc3ccccc32)cc1,Potency,[15],inactive
Cc1cccc(CNc2ncnc3ccc(-c4ccoc4)cc23)c1,"activity change, negative = inhibition",[2],-19.9% (inactive)
same,Potency,[3],3.98 µM (active)
same,"activity, negative = inhibition",[5],-30% (inactive)
same,Potency,[6],> 46 µM (inactive)
same,Potency,[7],> 46 µM (inactive)
same,outcome,[8],inactive
same,Potency,[18],7.94 µM (active)
same,outcome,[11],inactive
same,outcome,[12],inactive
same,"activity change, negative = inhibition",[13],-3% (inactive)
same,max response,[13]; [22],11.4%
same,max response,[13]; [23],6.71%
same,Potency,[14],inactive
same,Potency,[15],inactive
same,Potency,[16],inactive
Cc1cc(NS(=O)(=O)c2ccc(C(=O)NCc3ccc(Cl)c(Cl)c3)cc2)no1,Potency,[15],inactive
Cc1cccc(CNc2ncnc3ccc(-c4ccc5c(c4)OCO5)cc23)c1,Potency,[1],> 11.4 µM (inactive)
same,Potency,[3],0.501 µM (active)
same,"activity, negative = inhibition",[5],-13.6% (inactive)
same,Potency,[6],> 46 µM (inactive)
same,Potency,[7],> 46 µM (inactive)
same,outcome,[8],inactive
same,Potency,[19],0.316 µM (active)
same,Potency,[20],2 µM (active)
same,Potency,[21],inactive
same,Potency,[10],0.501 µM (active)
same,Potency,[18],5.01 µM (active)
same,outcome,[11],inactive
same,outcome,[12],inactive
same,"activity change, negative = inhibition",[13],5.85% (inactive)
same,max response,[13]; [22],-5.17%
same,max response,[13]; [23],-0.18%
same,Potency,[15],inactive
same,Potency,[16],inactive
